Where “and” joins values, the source holds several entries; their conditions need not be identical. Equal values may be shown once. In all, about 16,000 compounds went through this assay and about 2,600 (16%) were called active. Roughly 20% stayed inconclusive and do not appear here. The call rests on the fitted dose curve; in most records, active means well fitted curve in the direction sought with a large enough effect; inconclusive means small, poorly fitted or top-dose-only effect, or effect the other way; inactive means no such curve, though single readings can be large or run the other way. The list is a sample of the results.
What follows are compounds tested against Cytochrome P450 2D6 (Homo sapiens) (UniProt P10635) (assay: Cytochrome panel assay with activity outcomes). Details: recombinant CYP, pro-luciferin dealkylation, luminescence, p450-cyp2d6; series mostly up to 57.1 µM; activity, negative = inhibition: at the top concentration.
Cytochrome P450 2D6 (Homo sapiens), sequence (P10635 whole entry, looked up): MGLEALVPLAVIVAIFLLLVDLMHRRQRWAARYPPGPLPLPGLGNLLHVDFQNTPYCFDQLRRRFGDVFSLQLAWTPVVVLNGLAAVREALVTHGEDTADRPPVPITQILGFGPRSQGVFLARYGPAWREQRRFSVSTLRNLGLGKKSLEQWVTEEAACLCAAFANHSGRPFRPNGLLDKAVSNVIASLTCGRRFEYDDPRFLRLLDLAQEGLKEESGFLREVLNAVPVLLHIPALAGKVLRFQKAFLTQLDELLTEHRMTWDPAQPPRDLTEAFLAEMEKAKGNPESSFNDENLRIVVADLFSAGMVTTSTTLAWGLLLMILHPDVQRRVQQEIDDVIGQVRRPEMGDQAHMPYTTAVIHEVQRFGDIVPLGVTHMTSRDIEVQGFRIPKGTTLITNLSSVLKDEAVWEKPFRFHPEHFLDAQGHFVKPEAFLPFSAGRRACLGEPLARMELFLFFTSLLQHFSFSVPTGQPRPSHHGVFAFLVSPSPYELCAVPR
On the % scale 0 is the no-effect control and ±100 the full control effect.

activity, negative = inhibition, inactive:
C[C@H]1CC[C@H]2C(=O)N[C@H](Cc3ccccc3)C(=O)N2[C@@H]1c1ccccc1 -17.6% [at 11.4 µM]
O=C(Oc1c(Br)cc(C(=S)N2CCOCC2)cc1Br)c1ccc(Cl)cc1 -11.2%
C#CCCCO/N=C1/C[C@@H](O)[C@@H](O)[C@@H]2[C@@H]3C(=O)N(Cc4ccccc4)C(=O)[C@H]3CC[C@H]12 15.7% [at 11.4 µM]
O=c1c(-c2cc(F)cc(F)c2)nc2cncnc2n1-c1ccccc1 -2.63%
C[C@@H](N1CCOCC1)[C@@](O)(c1ccccc1)c1ccccn1 -15% [at 11.4 µM]
CS(=O)(=O)c1nc2ccccc2n1Cc1ccccc1 -21.3%
Cc1ccc(CS(=O)(=O)CCC(=O)NCCCN2CCCC2=O)cc1 -2.33%
CC(=O)N1CCC[C@@]2(CCN(c3ccccc3)C2)C1 -6.82%
C[N+](C)(C)CCCSc1nc2ccccc2[nH]1 11.4% [at 11.4 µM]
COc1ccc(CSc2nnnn2C)cc1[N+](=O)[O-] -1.53%
N[C@@H](Cc1c[nH]c2ccc([N+](=O)[O-])cc12)C(=O)O 4.93% [at 11.4 µM]
Cc1ccccc1C(=O)N1CCN(c2ccc([N+](=O)[O-])c(N3CCOCC3)c2)CC1 -1%
Cc1ccc(S(=O)(=O)N[C@H]2COC(=O)[C@@H](Cc3ccccc3)NC(=O)[C@@H](C)COC(=O)C/C=C\[C@@H]2C)cc1 -0.453% [at 11.4 µM] and -0.419% [at 11.4 µM]
CCOC(=O)CCN1C(=O)[C@H]2[C@H]3[C@H](O)[C@H](O)C/C(=N/OC[C@@H](O)COCc4ccco4)[C@H]3CC[C@@H]2C1=O 8.09% [at 11.4 µM]
CC(C)CNc1nc(N)[nH]c(=O)c1NC=O -2.42% [at 11.4 µM]
COc1ccc(CNC(=O)c2cnc(C)cn2)cc1 5.7%
CC(=O)c1sc(N)c(C(=O)OC(C)C)c1C -2.55%
COc1ccc(NC(=O)N2CCC3(CC2)CCN(C(=O)c2cccn2C)CC3)cc1 -19.6%
Cc1ccc(NC(=O)c2cc(N3C(=O)C4CC=CCC4C3=O)ccc2N2CCOCC2)cc1Cl (stereo unspecified) -12.8%
CCNc1ncc2nc(CCc3ccccc3)c(=O)n(Cc3cccc(OC)c3)c2n1 -14.3%
COc1ccc(-c2cc(C(=O)NCc3cccnc3)no2)cc1OC -16.4%
CCCNC1CCS(=O)(=O)C1 (stereo unspecified) -3.84%
Cn1c2c(c(=O)n(C)c1=O)[C@@H]1c3c(ccc4ccccc34)OC[C@@H]1CO2 -7.85%
N#CCSc1nc2cc(C(=O)N3CCCC3)ccc2c(=O)n1Cc1ccccc1 -16.5%
CCCc1nnc(SCC(=O)N2CCCCC2)n1CCCOC 7.22%
CC(C)(C)CC(C)(C)c1ccc(OCOCCOCCO)c(Cc2cc(C(C)(C)CC(C)(C)C)cc(Cc3cc(C(C)(C)CC(C)(C)C)ccc3OCOCCOCCO)c2OCOCCOCCO)c1 -8.49% [at 25.6 µM]
C[C@@]12CCC(=O)C=C1CC[C@H]1[C@@H]2[C@@H](O)C[C@]2(C)[C@@H]1CC[C@@]2(O)C(=O)COC(=O)C1CCCC1 8.32% [at 11.4 µM]
CNc1csc(C)c(C)c1=O 5.1%
C[N+](C)(C)CCO 1.57%
CCOC(=O)CC(=O)CSc1nc(-c2ccccc2)cc(-c2ccc(Cl)cc2)c1C#N 9.93%
O=C(c1cc(C(F)(F)F)cc(C(F)(F)F)c1)N1CCC[C@@]2(CCN(c3ccncc3)C2)C1 -8.86%
CC(O)CN(CCC(N)=O)CCC(N)=O (stereo unspecified) 0.2%
Cc1cc(C(=O)NNC(=S)NC(C)c2ccccc2)c2ccccc2n1 (stereo unspecified) -18.2%
CCCNC(=O)OC[C@@H]1O[C@H](CCO/N=C\[C@@H](C)[C@H](OCc2ccccc2)C(C)C)C=C[C@@H]1Oc1ccc(OC)cc1 -8.99% [at 11.4 µM]
O=C(O)c1cc(N=Nc2ccc([N+](=O)[O-])cc2)ccc1O -8.54% [at 11.4 µM]
C[C@@H]1O[C@@H](O)[C@@H](O)[C@H](O)[C@H]1O -0.841% [at 11.4 µM]
Cc1ccc(-c2ccc(/C=N/NC(=S)Nc3ccccc3)o2)cc1[N+](=O)[O-] 5.91%
CCOC(=O)CSc1cc(C(F)(F)F)nc(-c2ccccn2)n1 6.4%
COc1cccc2cc3c(=O)oc4ccccc4c3nc12 1.36%
COc1ccc(-n2c(=O)c(-c3ccccc3)nc3cnc(N4CCOCC4)nc32)cc1 -0.0357%
COc1ncc2nc(-c3cn(C)c4ccccc34)c(=O)n(CCC#N)c2n1 -0.812%
Cc1cccc(Oc2ncnc3onc(C)c23)c1C 11.2%
O=S(=O)(O)[C@@H](CO)c1ccccc1 (tested in a mixture with another compound) 14% [at 11.4 µM]

AC50, active:
COC(=O)c1cccc(NC(=O)CCCOc2ccccc2)c1 10 µM
COc1cc(N)c(Cl)cc1C(=O)NC1CCN(Cc2ccccc2)CC1 0.0126 µM
O=C(CCc1ccccc1)Nc1nncs1 14.1 µM
Cc1cc(C(=O)CSc2nnc(N)s2)c(C)n1CCc1ccc(F)cc1 7.08 µM
COc1ccccc1CNc1ncncc1-c1ccc2c(c1)OCO2 2.51 µM
C=CCOc1ccc(CNC(C)(C)CO)cc1OCC 1.41 µM
Fc1ccc(C(OCCCc2cnc[nH]2)c2ccc(F)cc2)cc1 0.631 µM
Cc1ccccc1-c1ccc2ncnc(-n3ccnc3)c2c1 25.1 µM
COC(=O)N1CCC2(CC1)CN(C(c1ccccc1)c1ccccc1)C2 0.794 µM
CCOc1ccc2nc(N3CCCCCC3)sc2c1 1 µM
COc1ccccc1CN1CC[C@@]2(CCCN(C(=O)c3cccn3C)C2)C1 0.316 µM
CC1(C)CC(=O)C(CCC(=O)c2ccccc2)C(C)(C)N1 (stereo unspecified) 0.891 µM
CCNc1ncc2ncc(=O)n(Cc3cccs3)c2n1 12.6 µM

— PubChem BioAssay AID1851 (National Center for Advancing Translational Sciences (NCATS), 2009)
